{
  "source": "PubChem BioAssay (EPA / NIEHS)",
  "note": "Active and inactive are the calls of the source. How the source made its calls: active means hit-call score of the fitted dose curve at least 0.9, where 1 is the maximum; inactive means score below 0.9.",
  "data": [
    {"molecular_target": "CCAAT/enhancer-binding protein beta (Homo sapiens) (UniProt P17676)", "sequence (P17676 whole entry, looked up)": "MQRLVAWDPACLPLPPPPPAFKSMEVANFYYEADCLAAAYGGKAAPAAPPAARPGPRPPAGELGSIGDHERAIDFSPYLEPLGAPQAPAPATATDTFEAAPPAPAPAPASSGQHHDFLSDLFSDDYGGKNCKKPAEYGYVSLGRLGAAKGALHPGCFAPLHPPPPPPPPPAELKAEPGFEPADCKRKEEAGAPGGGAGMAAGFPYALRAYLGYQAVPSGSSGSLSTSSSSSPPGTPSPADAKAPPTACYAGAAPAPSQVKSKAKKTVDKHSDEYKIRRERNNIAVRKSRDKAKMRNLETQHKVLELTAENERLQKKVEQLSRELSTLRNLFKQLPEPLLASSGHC", "assay": "ATG_C_EBP_CIS: Attagene CIS-FACTORIAL HepG2 Assay for human CCAAT/Enhancer Binding Protein (C/EBP) beta (AID 2282927)", "conditions": "HepG2 Attagene cis-factorial transcription factor reporter; actives raise or lower the signal", "experimental": "ATG_CIS is a cell-based, multiplexed-readout assay that uses HepG2, a human liver cell line, with measurements taken at 24 hours after chemical dosing in a 24-well plate.ATG_C_EBP_CIS is one of 52 assay component(s) measured or calculated from the ATG_CIS assay. It is designed to make measurements of mRNA induction, a form of inducible reporter, as detected with fluorescence intensity signals by Reverse transcription polymerase chain reaction (RT-PCR) and Capillary electrophoresis technology.Data from the assay component ATG_C_EBP_CIS was analyzed into 1 assay endpoint. This assay endpoint, ATG_C_EBP_CIS, was analyzed with bidirectional fitting relative to DMSO as the negative control and baseline of activity. Using a type of inducible reporter, measures of mRNA for gain or loss-of-signal activity can be used to understand the reporter gene at the transcription factor-level as they relate to the gene CEBPB. Furthermore, this assay endpoint can be referred to as a primary readout, because this assay has produced multiple assay endpoints where this one serves a reporter gene function. To generalize the intended target to other relatable targets, this assay endpoint is annotated to the dna binding intended target family, where the subfamily is basic leucine zipper.\nHuman liver HepG2 cells are transiently transfected with multiple reporter transcription units (MRTUs) in 6-well plates using FuGene 6 reagent (Roche; 3 ml FuGene/1 mg DNA). The MRTU constructs are regulated by a cis-regulating element (promoter). […] A major difference between the CIS and TRANS system is that in CIS activities of endogenous TFs are measured, whereas the TRANS assay evaluates changes in activities of exogenous, chimeric NR-Gal4 proteins. […] At the end of 24 hour incubation, total RNA was isolated using TriZol reagent (Invitrogen). The isolated RNA is then reverse-transcribed using oligo(dT) primer and Mo-MLV reverse transcriptase (Invitrogen) with DNAse I (Ambion) treatment for 30 min. The one-tenth of the produced cDNA was amplified by PCR using Taq DNA polymerase (Invitrogen) and two reporter sequence-specific primers. The PCR products were fluorescently labeled by primer extension with 6-arboxyfluorescein (6-FAM) 5'-labeled reporter sequence-specific primer (2 min at 95 C, 20 s at 68 C and 10 min at 72 C) and these products were digested with 5U of HpaI (New England Biolabs) for 2h at 37 C. The fragments were purified using Qiaquick PCR columns (Qiagen), analyzed on an ABI 3130xL genetic analyzer (Applied Biosystems) with peak positions identified by using a set of X-rhodamine (ROX)-labeled MapMarker1000 molecular weight standards (BioVentures). The raw capillary electrophoresis data was processed using Attagraph software (Attagene).", "values": [
      {"smiles": "CC(=O)c1ccc(S(=O)(=O)NC(=O)NC2CCCCC2)cc1", "outcome": "inactive"},
      {"smiles": "CCCCCOC(=O)CCCCC", "outcome": "inactive"},
      {"smiles": "CCOB(OCC)OCC", "outcome": "inactive"},
      {"smiles": "CCc1cccc(CC)c1", "outcome": "inactive"},
      {"smiles": "C=C[C@@]1(C)CC(=O)[C@]2(O)[C@@]3(C)[C@@H](O)CCC(C)(C)[C@@H]3[C@H](O)[C@H](OC(C)=O)[C@@]2(C)O1", "outcome": "inactive"},
      {"smiles": "CN1CCN(C)CC1", "outcome": "inactive"},
      {"smiles": "C=C(C)C(=O)OCCCCCCCCCCCC", "outcome": "inactive"},
      {"smiles": "C=CC(=O)OCC(C)OCC(C)OCC(C)OC(=O)C=C", "note": "(stereo not given)", "outcome": "inactive"},
      {"smiles": "COC(=O)C=Cc1ccccc1", "outcome": "inactive"},
      {"smiles": "COCC(=O)O", "outcome": "inactive"},
      {"smiles": "CCC(C)C(=O)OC", "note": "(stereo not given)", "outcome": "inactive"},
      {"smiles": "O=c1c(O)c(-c2ccc(O)cc2O)oc2cc(O)cc(O)c12", "outcome": "inactive"},
      {"smiles": "CCCCCCCCCCCC(=O)N(C)CC(=O)O", "outcome": "inactive"},
      {"smiles": "CC1=NN(c2ccc(S(=O)(=O)O)cc2)C(=O)C1N=Nc1ccccc1", "note": "(stereo not given)", "outcome": "inactive"},
      {"smiles": "CCC(C)c1ccccc1", "note": "(stereo not given)", "outcome": "inactive"},
      {"smiles": "CCCCCCCCC(CO)CCCCCC", "note": "(stereo not given)", "outcome": "inactive"},
      {"smiles": "CC(=O)OC(C)c1ccccc1", "note": "(stereo not given)", "outcome": "inactive"},
      {"smiles": "CCCCC/C=C\\C/C=C\\CCCCCCCC(=O)O", "outcome": "inactive"},
      {"smiles": "CC(=O)OCCc1ccccc1", "outcome": "inactive"},
      {"smiles": "CC12CCC(CC1)C(C)(C)O2", "outcome": "inactive"},
      {"smiles": "CC1(C)C(=O)N(CO)C(=O)N1CO", "outcome": "inactive"},
      {"smiles": "COc1ccc(-c2coc3cc(O)cc(O)c3c2=O)cc1", "outcome": "inactive"},
      {"smiles": "CCN1CN(CC)CN(CC)C1", "AC50": "175 µM (active)"},
      {"smiles": "O=C1CCCN1C1CCCCC1", "outcome": "inactive"},
      {"smiles": "CCCCC(=O)O", "outcome": "inactive"},
      {"smiles": "CCCCCC1=CCCC1=O", "outcome": "inactive"},
      {"smiles": "CCCCNS(=O)(=O)c1ccc(C)cc1", "outcome": "inactive"},
      {"smiles": "CCCCC1CCC(=O)O1", "note": "(stereo not given)", "outcome": "inactive"},
      {"smiles": "O=C(Oc1ccccc1)c1ccccc1O", "outcome": "inactive"},
      {"smiles": "CCCCNC(=S)NCCCC", "outcome": "inactive"},
      {"smiles": "O=C(O)c1cc(O)c2ccccc2c1O", "AC50": "5.04 µM (active)"},
      {"smiles": "CC(C)CCOCc1ccccc1", "outcome": "inactive"},
      {"smiles": "O=C1CCCCC1C1CCCCC1", "note": "(stereo not given)", "outcome": "inactive"},
      {"smiles": "CC(C)(c1ccccc1)c1ccc(Nc2ccc(C(C)(C)c3ccccc3)cc2)cc1", "outcome": "inactive"},
      {"smiles": "O=C(C=Cc1ccccc1)OCCc1ccccc1", "outcome": "inactive"},
      {"smiles": "CC(=O)OC/C=C(/C)CCC=C(C)C", "outcome": "inactive"},
      {"smiles": "CCCCOCC(C)O", "note": "(stereo not given)", "outcome": "inactive"},
      {"smiles": "C=C1C[C@H]2[C@@H]3C=C(C)C4=CC(=O)CC[C@]4(C)[C@H]3CC[C@]2(C)[C@@]1(OC(C)=O)C(C)=O", "outcome": "inactive"},
      {"smiles": "CCCCCCCC(=O)OCC", "outcome": "inactive"},
      {"smiles": "CC(C)c1ccc2ncccc2c1", "outcome": "inactive"}
    ]}
  ]
}
